Assay results taken from PubChem BioAssay (Tox21).
Where “and” joins values, the source holds several entries; their conditions need not be identical. Identical values can stand only once. Some compounds were tested as several samples or in several runs, with calls that do not always agree. Calls of active or inactive are those of the source. Unless noted, the call rests on the fitted dose curve; in most records, active means well fitted curve in the direction sought with a large enough effect in the repeat runs; inconclusive means weak or mixed curves; inactive means no such curve, though single readings can be large; an effect the other way counts as inactive or inconclusive.

Experiments:
[1] = qHTS assay to identify small molecule antagonists of the glucocorticoid receptor (GR) signaling pathway - cell viability counter screen (AID 720693); further: nearly all actives have a fitted effect of over 55% in size; further: potency means the concentration at half of the fitted maximal effect
[2] = qHTS assay for identifying genotoxic compounds that show differential cytotoxicity against isogenic chicken DT40 cell lines with known DNA damage response pathways - Rev3 mutant cell line (AID 743014); further: nearly all actives have a fitted effect of over 55% in size; further: potency means the concentration at half of the fitted maximal effect
[3] = qHTS assay for identifying genotoxic compounds that show differential cytotoxicity against isogenic chicken DT40 cell lines with known DNA damage response pathways - Rad54/Ku70 mutant cell line (AID 743015); further: nearly all actives have a fitted effect of over 60% in size; further: potency means the concentration at half of the fitted maximal effect
[4] = qHTS assay to identify small molecule antagonists of the androgen receptor (AR) signaling pathway using the MDA cell line - cell viability counter screen (AID 743041; further: nearly all actives have a fitted effect of over 45% in size; further: potency means the concentration at half of the fitted maximal effect)
How it was run: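 Cells were plated at 3,000 per well and left 5 h. Compounds in DMSO were then pinned in, followed by R1881. After 16 h at 37C, CellTiter-Fluor fluorescence gave viability.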

[5] = qHTS assay to identify small molecule antagonists of the thyroid receptor (TR) signaling pathway - cell viability counter screen (AID 743064); further: nearly all actives have a fitted effect of over 50% in size; further: potency means the concentration at half of the fitted maximal effect
How it was run: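 Plate GH3.TRE-Luc cells; incubate 4 h at 37 °C; add compound, then T3 to 1 nM final; incubate 23.5 h; add CellTiter-Fluor; incubate 30 min at 37 °C, 5% CO2; read fluorescence.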

[6] = test system: thyroid hormone receptor (rat, GH3 cells); test: qHTS assay to identify small molecule agonists of the thyroid receptor (TR) signaling pathway (AID 743066; calls by dose curve; further: on the % scale 0 is the no-effect control and ±100 the full control effect)
[7] = biological target: Estrogen receptor (Homo sapiens) (UniProt P03372); test: qHTS assay to identify small molecule antagonists of the estrogen receptor alpha (ER-alpha) signaling pathway (AID 743069; active means well fitted curve in the direction sought with a large enough effect in the signal ratio in the repeat runs, not every such curve was filed as active; inconclusive means weak or mixed curves, or effect the other way; inactive means no such curve, though single readings can be large or run the other way; the % refers to the signal ratio; further: potency means the concentration at half of the fitted maximal effect)
Estrogen receptor (Homo sapiens), sequence (P03372 whole entry, looked up): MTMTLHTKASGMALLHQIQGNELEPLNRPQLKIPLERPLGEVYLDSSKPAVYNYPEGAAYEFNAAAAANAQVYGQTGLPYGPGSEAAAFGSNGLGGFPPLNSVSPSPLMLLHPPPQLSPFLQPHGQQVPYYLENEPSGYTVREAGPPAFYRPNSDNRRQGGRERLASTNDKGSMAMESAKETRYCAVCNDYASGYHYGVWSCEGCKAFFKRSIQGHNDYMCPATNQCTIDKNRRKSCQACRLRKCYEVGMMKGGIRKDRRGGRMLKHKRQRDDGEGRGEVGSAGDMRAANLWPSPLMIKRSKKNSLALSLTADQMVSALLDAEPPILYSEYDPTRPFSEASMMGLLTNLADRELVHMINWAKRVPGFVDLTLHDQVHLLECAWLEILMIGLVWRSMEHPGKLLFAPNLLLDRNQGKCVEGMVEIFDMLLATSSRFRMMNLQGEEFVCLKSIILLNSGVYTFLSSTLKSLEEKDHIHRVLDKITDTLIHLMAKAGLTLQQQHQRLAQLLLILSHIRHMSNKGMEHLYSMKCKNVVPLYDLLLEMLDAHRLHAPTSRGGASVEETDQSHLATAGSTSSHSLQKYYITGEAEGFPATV
How it was run: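 ER-alpha-UAS-bla GripTite HEK293 line; 2% charcoal-stripped FBS overnight; plated, 4 hr 37C/5% CO2; cpd in DMSO + 17beta-estradiol, 18 hr 37C; LiveBLAzer B/G FRET substrate 2 hr RT; fluorescence intensity.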

[8] = qHTS assay to identify small molecule antagonists of the estrogen receptor alpha (ER-alpha) signaling pathway - cell viability counter screen (AID 743074; calls by dose curve;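 further: HEK293 cells carrying ER-alpha-UAS-bla reporter stimulated with 17beta-estradiol; nearly all actives have a fitted effect of over 45% in size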; further: potency means the concentration at half of the fitted maximal effect)
[9] = biological target: Estrogen receptor (Homo sapiens) (UniProt P03372); test: qHTS assay to identify small molecule agonists of the estrogen receptor alpha (ER-alpha) signaling pathway (AID 743075; calls by dose curve;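 further: HEK293 GripTite cells with ER-alpha and UAS-driven beta-lactamase reporter; on the % scale 0 is the no-effect control and ±100 the full control effect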); settings: HEK293 ER-alpha-UAS-bla, beta-lactamase FRET ratio, 18 h; activation: at 70.1 µM (top of the series)
[10] = biological target: Estrogen receptor (Homo sapiens) (UniProt P03372); test: qHTS assay to identify small molecule agonists of the estrogen receptor alpha (ER-alpha) signaling pathway using the BG1 cell line (AID 743079); settings: BG1Luc4E2 cells, ERE-luciferase agonist, 22 h; further: on the % scale 0 is the no-effect control and ±100 the full control effect; nearly all actives have a fitted effect of over 20% in size
[11] = qHTS assay to identify small molecule antagonists of the estrogen receptor alpha (ER-alpha) signaling pathway using the BG1 cell line (AID 743080; calls by dose curve;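 further: BG1 cells stimulated with 17beta-estradiol alongside compound; nearly all actives have a fitted effect of over 25% in size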; further: potency means the concentration at half of the fitted maximal effect)
How it was run: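 Seeding, 24 h rest, compound transfer from DMSO, 17beta-estradiol addition, 21.5 h incubation, CellTiter-Fluor (30 min, 37 C), then ONE-Glo (30 min, room temperature): this sequence was run on BG1-Luc-4E2 reporter cells.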

[12] = qHTS assay to identify small molecule antagonists of the estrogen receptor alpha (ER-alpha) signaling pathway using the BG1 cell line - cell viability counter screen (AID 743081);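 further: compound given together with 17beta-estradiol as the ER stimulus; nearly all actives have a fitted effect of over 45% in size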; further: potency means the concentration at half of the fitted maximal effect
[13] = qHTS assay to identify small molecule antagonists of the androgen receptor (AR) signaling pathway - cell viability counter screen (AID 743033; further: nearly all actives have a fitted effect of over 45% in size; further: potency means the concentration at half of the fitted maximal effect)
Aromatase (Homo sapiens) = Aromatase (Homo sapiens) (UniProt P11511); test: qHTS assay to identify aromatase inhibitors (AID 743083); further: nearly all actives have a fitted effect of over 55% in size; further: potency means the concentration at half of the fitted maximal effect
Aromatase (Homo sapiens), sequence (P11511 whole entry, looked up): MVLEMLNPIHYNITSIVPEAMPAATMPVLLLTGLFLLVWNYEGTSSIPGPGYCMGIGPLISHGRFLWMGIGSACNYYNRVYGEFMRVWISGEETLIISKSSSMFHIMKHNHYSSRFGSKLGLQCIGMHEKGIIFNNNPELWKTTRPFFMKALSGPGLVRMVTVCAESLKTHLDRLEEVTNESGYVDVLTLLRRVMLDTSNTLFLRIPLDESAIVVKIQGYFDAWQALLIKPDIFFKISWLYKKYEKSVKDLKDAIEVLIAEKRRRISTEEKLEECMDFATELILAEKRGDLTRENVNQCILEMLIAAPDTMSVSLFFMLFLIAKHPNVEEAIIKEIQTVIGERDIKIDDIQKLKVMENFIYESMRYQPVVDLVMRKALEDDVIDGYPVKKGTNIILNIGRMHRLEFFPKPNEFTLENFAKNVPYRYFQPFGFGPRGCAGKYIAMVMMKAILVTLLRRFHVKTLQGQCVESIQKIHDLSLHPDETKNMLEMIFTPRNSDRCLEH

[14] = qHTS assay to identify small molecule antagonists of the thyroid receptor (TR) signaling pathway (AID 743065); further: nearly all actives have a fitted effect of over 55% in size; further: potency means the concentration at half of the fitted maximal effect
How it was run: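 Antagonism measured as loss of luciferase signal in GH3 cells stably carrying a TRE-luciferase reporter, co-treated with compound and T3 (1 nM final) for 23.5 h at 37 C. Viability was read in the same well by CellTiter-Fluor.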

[15] = biological target: Androgen receptor (Homo sapiens) (UniProt P10275); test: qHTS assay to identify small molecule agonists of the androgen receptor (AR) signaling pathway using the MDA cell line (AID 743040; further: on the % scale 0 is the no-effect control and ±100 the full control effect; nearly all actives have a fitted effect of over 20% in size)
Androgen receptor (Homo sapiens), sequence (P10275 whole entry, looked up): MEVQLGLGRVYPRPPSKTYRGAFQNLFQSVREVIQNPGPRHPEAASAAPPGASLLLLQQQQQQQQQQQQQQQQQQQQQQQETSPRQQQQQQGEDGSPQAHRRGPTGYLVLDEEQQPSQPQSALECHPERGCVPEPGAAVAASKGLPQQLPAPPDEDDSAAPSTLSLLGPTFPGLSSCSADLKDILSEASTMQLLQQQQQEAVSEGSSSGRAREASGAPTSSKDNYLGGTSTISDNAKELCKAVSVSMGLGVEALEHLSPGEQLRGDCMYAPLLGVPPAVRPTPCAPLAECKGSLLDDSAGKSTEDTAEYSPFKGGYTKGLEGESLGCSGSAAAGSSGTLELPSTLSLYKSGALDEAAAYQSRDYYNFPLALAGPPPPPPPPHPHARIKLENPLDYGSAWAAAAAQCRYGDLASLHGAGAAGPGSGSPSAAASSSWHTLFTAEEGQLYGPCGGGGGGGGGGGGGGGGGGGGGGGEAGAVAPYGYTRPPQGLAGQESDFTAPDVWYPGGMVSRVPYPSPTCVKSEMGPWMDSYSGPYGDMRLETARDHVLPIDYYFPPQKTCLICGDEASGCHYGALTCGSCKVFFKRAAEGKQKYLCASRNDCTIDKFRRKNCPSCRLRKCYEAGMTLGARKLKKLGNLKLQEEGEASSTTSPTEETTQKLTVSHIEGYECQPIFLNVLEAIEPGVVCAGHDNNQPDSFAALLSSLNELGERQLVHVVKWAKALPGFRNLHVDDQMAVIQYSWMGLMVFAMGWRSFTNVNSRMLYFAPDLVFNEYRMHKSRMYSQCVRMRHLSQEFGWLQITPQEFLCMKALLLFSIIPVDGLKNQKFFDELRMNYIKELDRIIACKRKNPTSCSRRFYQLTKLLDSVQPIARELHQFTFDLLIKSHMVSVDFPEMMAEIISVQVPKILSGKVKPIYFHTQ
How it was run: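 Cells plated, 5 h at 37C/0% CO2; compound or DMSO pinned; 16 h at 37C; ONE-Glo added; luminescence measured after 30 min at room temperature. Reporter line: MDA-kb2 with MMTV-luciferase responsive to AR and GR.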

[16] = biological target: Androgen receptor (Homo sapiens) (UniProt P10275); test: qHTS assay to identify small molecule antagonists of the androgen receptor (AR) signaling pathway using the MDA cell line (AID 743042)
How it was run: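 Antagonist mode: compounds plus R1881 agonist added to MDA-kb2 AR-luc cells, incubated 16 h at 37C. Luciferase reporter luminescence quantified, with multiplexed CellTiter-Fluor readout for cell viability.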

[17] = biological target: Androgen receptor (Homo sapiens) (UniProt P10275); test: qHTS assay to identify small molecule antagonists of the androgen receptor (AR) signaling pathway (AID 743035; active means well fitted inhibition curve with a large enough effect in the signal ratio in the repeat runs, not every such curve was filed as active; inconclusive means weak or mixed curves, or effect the other way; inactive means no such curve, though single readings can be large or run the other way; the % refers to the signal ratio; further: potency means the concentration at half of the fitted maximal effect)
How it was run: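 Fluorescence from a beta-lactamase FRET substrate (LiveBLAzer B/G, 2 h, room temperature) measured inhibition of R1881-stimulated signaling in GeneBLAzer AR-UAS-bla HEK293 cells exposed to compound for 16 h at 37C.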

Cc1ccc2oc(CN(Cc3ccccc3)C(=O)Nc3c(F)cc(F)cc3F)c(-c3ccc(Cl)cc3)c2c1
inactive: Potency [1] | Potency [4] | Potency [5] | Potency [6] | Potency [7] | Potency [8] | Potency [9] | activation ([10]; at 70.3 µM (top of the series)) -12.5% | Potency [11] | Potency [12]
active: Potency [2] 13.3 µM | Potency [3] 14.9 µM

CCC1OCC(COc2ccc(Oc3ccccc3)cc2)O1 (stereo not drawn)
inactive: Potency [1] | Potency [2] | Potency [13] | Potency [4] | Potency [5] | Potency [8] | Potency [12] | Potency (Aromatase (Homo sapiens))

CC(=O)SC[C@@H](Cc1ccccc1)C(=O)NCC(=O)OCc1ccccc1
inactive: Potency [1] | Potency [3] | Potency [13] | Potency [4] | Potency [5] | Potency [14] | Potency [6] | Potency [7] | Potency [8] | Potency [9] | activation ([10]; at 32.5 µM (top of the series)) 3.92% | Potency [11] | Potency (Aromatase (Homo sapiens))

Cc1cc(=O)oc2cc(N(C)C)ccc12
inactive: Potency [1] | Potency [13] | Potency [14] | Potency [6] | Potency [8] | Potency (Aromatase (Homo sapiens))
active: Potency [2] 54.5 µM

COc1c(C)c2c(c(O)c1C/C=C(\C)CCC(=O)O)C(=O)OC2
active: Potency [2] 0.16 µM | Potency [3] 0.202 µM | Potency [5] 0.717 µM | Potency [14] 0.507 µM | Potency [7] 0.512 µM [inconclusive]
inactive: Potency [1] | Potency [4] | Potency [6] | Potency [8] | Potency [12] | Potency (Aromatase (Homo sapiens))

CSc1ccc(C(=O)c2[nH]c(=O)[nH]c2C)cc1
inactive: Potency [1] | Potency [2] | Potency [3] | Potency [13] | Potency [4] | Potency [7] | Potency [8] | Potency [9] | Potency [11] | Potency [12] | Potency (Aromatase (Homo sapiens))

NC(=O)CC[C@@H]1NC(=O)[C@H](Cc2ccccc2)NC(=O)[C@H](Cc2ccc(O)cc2)NC(=O)CCSSC[C@@H](C(=O)N2CCC[C@H]2C(=O)N[C@@H](CCCN=C(N)N)C(=O)NCC(N)=O)NC(=O)[C@H](CC(N)=O)NC1=O
inactive: Potency [1] | Potency [2] | Potency [3] | Potency [13] | Potency [4] | Potency [8] | Potency [12] | Potency (Aromatase (Homo sapiens))

O=C(Nc1ccc(Oc2ccc(Cl)cc2)c(Cl)c1)c1cc(I)cc(I)c1O
active: Potency [1] 6.01 µM | Potency [14] 29.8 µM | Potency [8] 6.01 µM
inactive: Potency [2] | Potency [3] | Potency [13] | Potency [4] | Potency [12] | Potency (Aromatase (Homo sapiens))

CCCCCCCC[N+](CCCCCCCC)(CCCCCCCC)CCCCCCCC
active: Potency [1] 7.75 µM | Potency [2] 1.37 µM | Potency [3] 1.37 µM | Potency [13] 0.308 µM | Potency [4] 4.32 µM | Potency [5] 3.43 µM | Potency [7] 38.8 µM [cytotoxic] | Potency [8] 15.5 µM | Potency [11] 1.72 µM | Potency [12] 24.3 µM | Potency (Aromatase (Homo sapiens)) 2.16 µM

NC(=NCCCCCCN=C(N)/N=C(\N)Nc1ccc(Cl)cc1)/N=C(\N)Nc1ccc(Cl)cc1
inactive: Potency [4] | Potency [6]
inactive and 68.2 µM (active): Potency [12]
active: Potency [1] 21.3 µM [middle of 5 runs] | Potency [2] 15.3 µM [middle of 5 runs] | Potency [3] 17.1 µM [middle of 5 runs] | Potency [5] 8.56 µM [middle of 5 runs] | Potency [14] 6.06 µM [middle of 5 runs] | Potency [8] 25 µM [middle of 4 runs] | Potency (Aromatase (Homo sapiens)) 24.1 µM [middle of 4 runs]

O=C(c1ccc(F)cc1)C1CCN(CCn2c(=O)[nH]c3ccccc3c2=O)CC1
inactive: Potency [1] | Potency [2] | Potency [13] | Potency [15] | Potency [4] | Potency [16] | Potency [5] | Potency [14] | Potency [6] | Potency [7] | Potency [8] | Potency [9] | activation ([10]; at 70.3 µM (top of the series)) 21.8% | Potency [11] | Potency [12] | Potency (Aromatase (Homo sapiens))

CN(C/C=C/C#CC(C)(C)C)Cc1cccc2ccccc12
inactive: Potency [1] | Potency [2] | Potency [13] | Potency [4] | Potency [8] | Potency [12] | Potency (Aromatase (Homo sapiens))

CCCCN(CCCC)C(=O)N(CCCC)CCCC
inactive: Potency [1] | Potency [2] | Potency [3] | Potency [13] | Potency [4] | Potency [6] | Potency [8] | Potency [12]

Nc1ccc2cc(S(=O)(=O)O)cc(O)c2c1N=Nc1ccccc1C(F)(F)F
inactive: Potency [1] | Potency [3] | Potency [13] | Potency [6] | Potency [8] | Potency (Aromatase (Homo sapiens))

CCCCN(CCCC)c1ccc(C(=O)c2ccccc2C(=O)O)c(O)c1
inactive: Potency [2] | Potency [13] | Potency [15] | Potency [4] | Potency [6] | Potency [12] | Potency (Aromatase (Homo sapiens))
active: Potency [17] 39.3 µM | Potency [5] 55 µM | Potency [14] 55 µM | Potency [8] 49.4 µM
